Results published in ChEMBL document CHEMBL3988442, “University of Dundee, Small-Polar-MMV Screening Library” (2021).
Among all 48,000 compounds or so, about 13,000 (27%) showed an effect of 50% or more. The list shows a part of the results.

The molecules below were run on Wolbachia pipientis (assay: Anti-Wolbachia Cell-Based Screen). Settings: 5 µM.
Assay type: functional
Set-up: scale not given: in the data most compounds retested in dose-response had high values

Structure (SMILES) | Percent Effect
Cc1ccc(N2CCCC(NCC(=O)Nc3cc(C)nn3C)C2)nn1 (stereo not given) | 95.11%
O=C(O)C(F)(F)F.O=S(=O)(C1CC1)N1C[C@H]2CCC[C@@]2(COc2ccccn2)C1 | 2.736%
O=S(=O)(c1cc(F)ccc1F)N1CCCC1c1ccncc1 (stereo not given) | 90.37%
CCc1nc(CCNC(=O)C2CC2)sc1C | -12.51%
CCc1cc(=O)[nH]c2nnc(SCC(=O)NC)n12 | -1.194%
CCn1c(=O)n(Cc2nc(C3CC3)no2)c2ccccc21 | -1.691%
CN(C)c1ccc(NC(=O)N2CCCC2c2ccsc2)cn1 (stereo not given) | 11.58%
O=C(c1ccnnc1)N1CCCn2nnc(COCC3CC3)c2C1 | -17.91%
O=S(=O)(Nc1cnc(N2CCCC2)nc1)c1ccc(F)cc1F | 5.953%
COc1ccccc1C(=O)Nc1c(F)c(C(=O)NCCC(C)C)nn1C | 138.9%
CCn1nc(C)c2ncnc(NCCCN3CCOCC3)c21 | 9.832%
Cc1oncc1C(=O)N1CCc2ncnc(-c3cnn(C)c3)c2CC1.O=C(O)C(F)(F)F | 102.6%
Cc1cnc(CN2CCCC(c3cc(C(N)=O)[nH]n3)C2)cn1 (stereo not given) | 0.6166%
CCNC(=O)CNC(=O)c1ccn(S(=O)(=O)c2ccc(C)cc2)c1 | 0.9489%
COCCn1ccnc1C1CCCN(c2cnccn2)C1 (stereo not given) | -8.201%
Fc1cccc(-n2cc(CN3CCCCC3CCn3ccnc3)cn2)c1 (stereo not given) | -14.22%
Cc1occc1CNC(=O)Nc1ccc2nc(N3CCOCC3)oc2c1 | -9.739%
Cc1ccnc(NCCNC(=O)CCNC(=O)c2ccccc2F)c1 | 6.973%
COC(=O)[C@@H]1Cc2ncn(C)c2CN1S(=O)(=O)c1ccc(OC)cc1 | 2.654%
CCNC(=O)N1CCCCC1CCO (stereo not given) | -12.11%
CCN(C(=O)C1=NN(c2ccccc2)C(=O)CN1)c1ccccc1 | 14.38%
COc1cccc(CNc2cc(C)nc(-c3ccncc3)n2)c1O | -14.65%
Cn1c(Cn2ncc(N3CCCC3)cc2=O)nc2ccccc21 | 114.5%
O=C(Nc1ccccc1)c1ccc(NCc2ccncc2)nn1 | -22.46%
CC(=O)N(C)Cc1nn(C)c2c1CN(Cc1ccsc1)C2.O=C(O)C(F)(F)F.O=C(O)C(F)(F)F | -3.994%

Structure (SMILES) | Percent Effect
N#Cc1ccc(Cl)cc1NCC1CC1 | 111.8%
CC(C)(C)C(=O)CN1CCc2ccccc2NCCC1=O | 91.03%
Cc1nc(CNC(=O)NC2CCN(c3ncccn3)CC2)cs1 | 78.89%
O=C(c1ccccc1OCC1CC1)N1CCCC1Cn1cccn1 (stereo not given) | 15.75%
COCCOc1ccc(NC(=O)C2CC(=O)N(C3CC3)C2)cn1 (stereo not given) | 124.3%
COc1ccc(F)cc1-n1cnc(CCNC(C)=O)c1 | -9.257%
CCc1nc(CN2CCc3c(ncn3C3CC3)C2)cs1 | 49.69%
Cc1ccc(CN(CC(=O)NC2CCOCC2)c2ccc(F)cc2)o1 | -4.166%
Cc1nc(-c2cccs2)ccc1C(=O)N1CCN(CC(C)O)CC1 (stereo not given) | 6.494%
O=C(CCn1cc(Cl)cn1)Nc1ncccn1 | -3.476%
CC(NC(=O)CCCC(=O)c1cccs1)c1nnc2n1CCC2 (stereo not given) | 92.19%
Cc1cnn(CCCn2c(C)cc(C(F)(F)F)cc2=O)c1 | -18.2%
CN1CCCC2(CCN(C(=O)Cc3cc4c(cc3Cl)OCCO4)C2)C1=O (stereo not given) | -11.77%
COCCN(c1ccncc1)S(=O)(=O)c1cc(C)cc(F)c1 | -2.462%
CN(Cc1ccon1)C(=O)CN1C(=O)OC(C)(C)C1=O | -6.77%
Cc1cc(C)n(CC2CCCN2C(=O)c2ccc(N(C)C)nn2)n1 (stereo not given) | 107%
NC(=O)c1ccccc1-n1cc(-c2cccc(C(=O)O)c2)cn1 | 8.053%
O=C(CC1CCc2ccccc21)NCCSc1ccccn1 (stereo not given) | -6.128%
CC(C)(C)NC(=O)CN1CCCN(c2ccc(C#N)cn2)CC1 | 24.81%
COc1cccc(-c2noc(CN3CCOCC3C)n2)c1 (stereo not given) | 120.5%
O=C(NC1CC1)N1CCCC2(CCNC2=O)C1 (stereo not given) | -20.05%
CNC(=O)c1cccnc1NCc1ccc(Cn2ccnc2)cc1 | -15.36%
NC(=O)C1CCCN(S(=O)(=O)c2cnn(-c3ccccc3)c2)C1 (stereo not given) | 5.842%
CN(C)C(=O)N1Cc2ccccc2C2(CCN(C3CCOCC3)CC2)C1 | -2.498%
COc1c(CNC2CCN(C(C)(C)C)CC2)c(C(C)C)nn1C | 2.143%

Structure (SMILES) | Percent Effect
CC(C)NC(=O)[C@@H]1CN(C)C[C@]12COc1ccc(F)cc1C2=O | 126.3%
Cc1cc(C2CCCN(C(=O)COc3cccc(F)c3)C2)n[nH]1 (stereo not given) | -5.532%
c1c[nH]c(-c2cn(CCSc3cnn[nH]3)nn2)n1 | -6.5%
CN(C)CC(=O)NC1CC(C)(C)Cc2nc(C(C)(C)C)ncc21 (stereo not given) | 106.4%
CCc1n[nH]c(C2CN(C(=O)c3ncoc3CC)CCO2)n1 (stereo not given) | 97.1%
O=C(O)C(F)(F)F.O=C(O)C(F)(F)F.O[C@H]1CCN(Cc2ccoc2)[C@H]1Cc1cccnc1 | -11.6%
O=C(NC1CC1)c1cc2c(nc1O)CC(c1cccs1)CC2=O (stereo not given) | 2.644%
O=C(NC1CCOC1)c1cccc(S(=O)(=O)NCCCc2ncc[nH]2)c1 (stereo not given) | -8.272%
CCc1ccc(S(=O)(=O)N2Cc3c(CN(C)C)nn(C)c3C2)cc1.O=C(O)C(F)(F)F | 97.57%
CN1[C@H](Cn2cncn2)C[C@@H]2CN(Cc3ccsc3)CC[C@@H]21.O=C(O)C(F)(F)F.O=C(O)C(F)(F)F | -21.59%
Cc1nccc(CNS(=O)(=O)N(C)Cc2ccc(Cl)cc2)n1 | -3.155%
CC(=O)NCCCc1ncnn1-c1cccc(Cl)c1 | -6.102%
c1ccc(-c2nnn3c2COC(CNCc2ccccn2)C3)cc1 (stereo not given) | -8.365%
CC1=N[C@@]2(CC[C@@H]3CN(S(=O)(=O)C4CC4)C[C@@H]32)C(=O)N1CC(C)C | 6.738%
COCc1ncn2c1CN(S(=O)(=O)Cc1ccc(C)cc1)CC2.O=C(O)C(F)(F)F | 14.75%
Cc1cnn(CC2CCN(CC(O)c3ccccc3Cl)CC2)c1 (stereo not given) | -9.107%
Cc1ccc(CN2CC3(CCN(S(=O)(=O)c4ccccc4)C3)C2)o1 | -20.52%
CCn1cnnc1CN(C)c1nccc(C2CCCC2)n1 | -5.507%
CCc1cc(CNC(=O)NCC(c2ccco2)N2CCCC2)[nH]n1 (stereo not given) | -1.193%
COc1cccc(C2CN(CCc3ccncc3)CCO2)c1 (stereo not given) | 114.5%
N#CC1CCCN(c2ncnc3c2CCN(Cc2ccccc2)CC3)C1 (stereo not given) | 115%
O=C(NC1=NCCCN1c1ccc(Cl)cc1)c1cccc(Cl)c1 | 17.77%
CCn1ncc2c1C(COC)N(C(=O)c1cccs1)CC2.O=C(O)C(F)(F)F (stereo not given) | 114.8%
COCCNc1ccc(CC2CCCN(C3CCOCC3)C2)nn1 (stereo not given) | 121.9%
CCc1nc(CNC2CCN(c3ccc(OC)cc3)CC2)cs1 | -5.711%

Structure (SMILES) | Percent Effect
Cc1cccc(NC2CCN(C(=O)Nc3cc(F)cc(F)c3)CC2)n1 | -9.024%
COc1cccc(-c2cnnc(N(C)CCC3CCCCO3)n2)c1 (stereo not given) | -7.888%
O=C(c1n[nH]c(=O)c2ccccc12)N1CCCC1Cn1cccn1 (stereo not given) | 110.2%
Cc1ccc(C(NC(=O)Cc2nc3ncccn3n2)C2CC2)cc1 (stereo not given) | -15.47%
Cc1ccc(NC(=O)C2CSCN2C(=O)c2cnn(C)c2)c(C)c1 (stereo not given) | -7.721%
O=C(c1cc2cccc(F)c2[nH]1)N1C[C@@H](O)[C@H](N2CCCC2)C1 | 132.3%
O=C(c1cccs1)N1CCC2(CC1)CC(Oc1ccccc1)CO2 (stereo not given) | 6.178%
CCNc1cc2c(nn1)CCN(C(=O)C1COc3ccccc3O1)C2 (stereo not given) | -8.562%
COC(=O)c1cccc(S(=O)(=O)NC(=O)CC2CCCC2)c1 | 1.549%
O=C1Nc2ccccc2CN(C/C=C/c2ccccc2)C12CCNC2 (stereo not given) | 116.1%
CC(C)N(C)Cc1ccccc1CNc1ccc2nncn2n1 | -2.79%
COCC(=O)N1CCc2[nH]nc(-c3ccc4c(c3)OCO4)c2C1 | -8.415%
O=C(NC1CCc2c(ccc(=O)n2CC2CC2)C1)c1ccsc1 (stereo not given) | 1.111%
CNC(=O)C1CCCCN1C(=O)c1n[nH]c(=O)c2ccccc12 (stereo not given) | 98.92%
Cc1oncc1C(=O)N1CC[C@H]2[C@H]1CCN2S(C)(=O)=O | 102.2%
CCc1nc(CN(C)C(=O)C2CC(=O)N(c3cccc(O)c3)C2)no1 (stereo not given) | 15.35%
CS(=O)(=O)N1CCC2(CC1)CC(CC(=O)NC1CC1)c1ccccc12 (stereo not given) | 17.75%
O=C(O)C(F)(F)F.O=S(=O)(c1cccs1)N1CC[C@@H](O)[C@@H]1Cc1ccncc1 | 6.31%
COc1c(C2CCCN2C(=O)c2sccc2C#N)c(C)nn1C (stereo not given) | -24.73%
CCC(C)N(Cc1ccncc1)Cc1ccccc1Cn1cccn1 (stereo not given) | 4.156%
Cc1cc(NC(=O)N(C)C2CCCN(c3ccccc3)C2=O)n(C)n1 (stereo not given) | 12.64%
CN(C)C(=O)CN1CCC2(CC1)COC2 | -28.68%
Cc1nn(C)c(C)c1CC(=O)NCC1(C(N)=O)CCOCC1 | 121.1%
Cc1nn(CCO)cc1CN1CCC(C(C)N2CCCC2)CC1 (stereo not given) | 9.031%
CC(C(=O)Nc1ccc(N2CCCC2)nc1)n1cncn1 (stereo not given) | -0.2792%
